Active and inactive are the calls of the source. How the source made its calls: active means hit-call score of the fitted dose curve at least 0.9, where 1 is the maximum; inactive means score below 0.9.
assay: APR_HepG2_StressKinase_24hr: Apredica 24-hour HepG2 Assay for Stress Kinase (AID 2282922); settings: HepG2 stress kinase (phospho-c-Jun) imaging, actives raise or lower the signal
Method in brief: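 High-content imaging of phospho-c-Jun immunofluorescence in fixed, permeabilized HepG2 cells after 24 h dosing. Ten concentrations, 0.39 to 200 uM, run in duplicate at 0.5% v/v DMSO; gain or loss of signal versus DMSO.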

Row | Structure (SMILES) | outcome | AC50
1 | O=[N+]([O-])c1ccc(Oc2ccc(Cl)cc2Cl)cc1 | inactive | –
2 | Cn1cc(-c2ccccc2)c(=O)c(-c2cccc(C(F)(F)F)c2)c1 | inactive | –
3 | CN(C)c1ccccc1 | inactive | –
4 | Oc1ccccc1Cl | inactive | –
5 | C=CCc1ccc2c(c1)OCO2 | inactive | –
6 | CCCCCCCCCCCCCN1CC(C)OC(C)C1 (configuration not stated) | inactive | –
7 | Nc1cc(Cl)cc(C(=O)O)c1Cl | inactive | –
8 | Nc1ccc(Cl)cc1N | inactive | –
9 | CC(C)N(Cc1ccccc1)C(=O)C(C)(C)C | inactive | –
10 | ClCCOCCCl | inactive | –
11 | CO[C@@H]1[C@H](OC(=O)NC(=O)CCl)CC[C@]2(CO2)[C@H]1[C@@]1(C)O[C@@H]1CC=C(C)C | inactive | –
12 | CCOc1cccc(C2(N3CCN(c4ccccc4)CC3)CCC(C)CC2)c1 (configuration not stated) | inactive | –
13 | CCC12COCN1COC2 | – | 99.5 µM (active)
14 | CS(=O)(=O)NC(=O)c1cc(Oc2ccc(C(F)(F)F)cc2Cl)ccc1[N+](=O)[O-] | inactive | –
15 | ClC1=C(Cl)C2(Cl)C3C(Cl)C=CC3C1(Cl)C2(Cl)Cl (configuration not stated) | inactive | –
16 | Cc1ccc([N+](=O)[O-])cc1 | inactive | –
17 | O=C(N[C@H](c1ccccc1)[C@@H]1CN2CCC1CC2)c1c(Cl)ccc(C(F)(F)F)c1Cl | inactive | –
18 | CCCCOC(=O)c1ccccc1C(=O)OCc1ccccc1 | inactive | –
19 | O=C1CCCO1 | inactive | –
20 | c1ccc(N=Nc2ccccc2)cc1 | inactive | –
21 | CN(C)[C@@H]1C(=O)C(C(N)=O)=C(O)[C@@]2(O)C(=O)C3=C(O)c4c(O)cccc4[C@@](C)(O)[C@H]3C[C@@H]12 | inactive | –
22 | CCC(C)c1ccc(O)cc1 (configuration not stated) | inactive | –
23 | c1ccc2c(c1)oc1ccccc12 | inactive | –
24 | CCCSC(=O)N(CCC)CCC | inactive | –
25 | CCCCCCCCn1sccc1=O | – | 3.47 µM (active)
26 | O=C(O)C1C2CCC(O2)C1C(=O)O (configuration not stated) | inactive | –
27 | Oc1ccc2ccc3cccc4ccc1c2c34 | – | 80.8 µM (active)

assay: APR_HepG2_p53Act_72hr: Apredica 72-hour HepG2 Assay for p53 Activation (AID 2282923); settings: high-content imaging, actives raise or lower the signal;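 further: average cellular p53 protein immunofluorescence intensity in HepG2 cells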
Method in brief: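 Readout: p53 immunofluorescence quantified by automated high-content imaging at 20x, six fields per well, nuclei located via Hoechst. Dosing ran 72 hr over ten concentrations from 0.39 to 200 uM; bidirectional curve fitting against DMSO baseline.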

Row | Structure (SMILES) | outcome | AC50
28 | O=[N+]([O-])c1ccc(Oc2ccc(Cl)cc2Cl)cc1 | inactive | –
29 | Cn1cc(-c2ccccc2)c(=O)c(-c2cccc(C(F)(F)F)c2)c1 | inactive | –
30 | Oc1ccccc1Cl | inactive | –
31 | CCCCCCCCCCCCCN1CC(C)OC(C)C1 (configuration not stated) | inactive | –
32 | Nc1cc(Cl)cc(C(=O)O)c1Cl | inactive | –
33 | Nc1ccc(Cl)cc1N | – | 3.54 µM (active)
34 | CC(C)N(Cc1ccccc1)C(=O)C(C)(C)C | inactive | –
35 | CO[C@@H]1[C@H](OC(=O)NC(=O)CCl)CC[C@]2(CO2)[C@H]1[C@@]1(C)O[C@@H]1CC=C(C)C | inactive | –
36 | CCC12COCN1COC2 | – | 79.2 µM (active)
37 | Cc1ccc([N+](=O)[O-])cc1 | inactive | –
38 | CCCCOC(=O)c1ccccc1C(=O)OCc1ccccc1 | – | 98.9 µM (active)
39 | O=C1CCCO1 | inactive | –
40 | c1ccc(N=Nc2ccccc2)cc1 | inactive | –
41 | c1ccc2c(c1)oc1ccccc12 | inactive | –
42 | CCCSC(=O)N(CCC)CCC | inactive | –

Reference: PubChem BioAssay (EPA / NIEHS)
